M1 ag: M1 muscarinic receptor agonism; AID 626; 64,000 tested, 3% active; CHO-M1 cells, Fluo-4 calcium fluorescence, agonist mode; stronger effect = higher value; B-score at 10 µM;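 active means fluorescence rise, raw or as B-score row- and column-corrected plate score, outside the 99.7% band of its plate's samples, either direction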
Pyk2 oligo antag: Pyk2 (human) oligomerization antagonism. Q14289. Q293 cells, Pyk2 FERM NanoBiT luminescence; stronger effect = lower value. z-score (the deposit names both 25 µM and 10 µM). 99,000 tested, 0.83% active. AID 1347419;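 active means Z-score of -3 or lower, scaled per plate to the spread of control and sample wells; inactive means z-score above -3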;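 further: negative z-score means lost luminescence so less FERM oligomerization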
Target sequence (Q14289 whole entry, looked up): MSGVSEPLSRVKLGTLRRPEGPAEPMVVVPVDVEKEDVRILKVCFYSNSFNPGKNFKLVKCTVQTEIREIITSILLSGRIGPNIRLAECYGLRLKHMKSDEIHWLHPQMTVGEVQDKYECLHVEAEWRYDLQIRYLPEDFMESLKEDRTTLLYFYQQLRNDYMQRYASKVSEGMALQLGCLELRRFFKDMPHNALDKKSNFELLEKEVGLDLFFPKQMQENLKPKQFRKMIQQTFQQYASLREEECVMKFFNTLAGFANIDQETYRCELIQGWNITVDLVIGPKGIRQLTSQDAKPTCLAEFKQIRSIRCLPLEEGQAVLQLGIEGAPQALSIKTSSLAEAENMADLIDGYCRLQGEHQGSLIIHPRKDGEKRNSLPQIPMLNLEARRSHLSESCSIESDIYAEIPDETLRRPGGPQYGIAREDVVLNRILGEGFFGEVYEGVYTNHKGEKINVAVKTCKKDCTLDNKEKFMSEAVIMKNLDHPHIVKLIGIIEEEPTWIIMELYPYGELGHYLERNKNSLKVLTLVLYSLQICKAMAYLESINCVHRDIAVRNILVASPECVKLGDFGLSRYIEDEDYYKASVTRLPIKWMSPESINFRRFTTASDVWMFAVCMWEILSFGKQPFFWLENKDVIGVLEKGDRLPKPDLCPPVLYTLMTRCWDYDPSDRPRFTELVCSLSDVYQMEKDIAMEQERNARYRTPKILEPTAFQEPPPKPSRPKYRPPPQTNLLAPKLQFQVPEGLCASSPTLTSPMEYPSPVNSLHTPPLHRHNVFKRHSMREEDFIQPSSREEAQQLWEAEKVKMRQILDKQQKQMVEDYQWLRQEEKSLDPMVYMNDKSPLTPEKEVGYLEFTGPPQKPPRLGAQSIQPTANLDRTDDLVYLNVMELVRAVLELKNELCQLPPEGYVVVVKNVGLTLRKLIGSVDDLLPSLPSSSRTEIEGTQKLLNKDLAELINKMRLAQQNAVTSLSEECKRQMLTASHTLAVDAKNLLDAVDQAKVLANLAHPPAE
M1 antagonist: blocks the rat M1 muscarinic receptor response to acetylcholine; CHO-M1 cells, Fluo-4 calcium, ACh EC80 antagonist mode; stronger effect = lower value; P08482; B-score at 10 µM; 64,000 tested, 3.4% active;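 active means calcium fluorescence response, raw or row-and-column corrected B-score, differing from the plate sample mean either way at a set confidence level, mostly lower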
Cav32 inh: human Cav3.2 channel inhibition, primary screen; 100,000 tested, 4% active; AID 449739; B-score at 10 µM; O95180; Cav3.2-expressing cells, Fluo-4 calcium fluorescence FDSS; stronger effect = lower value;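 active means single-dose well whose peak fluorescence ratio is a statistical outlier from its plate by either plate-standardised score or position-corrected B-score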
M1 antag conf: confirmation of rat M1 muscarinic receptor antagonists | shares compounds with M1 antagonist | CHO-M1 cells, Fluo-4 calcium, ACh EC80 antagonism; stronger effect = lower value | calcium response (max-min fluorescence) at 10 µM | 1,700 tested, 43% active | AID 677;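 active means calcium response below the same-plate mean of wells given acetylcholine alone at its 80%-effect dose, minus 3 SD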
mGluR4 antag: acts on human mGluR4 in M1 antagonist selectivity test | shares compounds with M1 antagonist | CHO-mGluR4 calcium flux, Fluo-4 fluorescence, glutamate EC80; stronger effect = lower value | fluorescence response (max-min) at 10 µM | 1,700 tested, 0.9% active | AID 678;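 active means fluorescence response below the plate's average for near-maximal glutamate wells, less 3 SD of those wells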;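 further: raw unnormalized fluorescence span taken in the window right after glutamate addition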
A number is an active result; . = inactive; / = no result shown. In the library only some 7.1% were active in any assay of this set; here they are far more common.

SMILES	M1 ag	Pyk2 oligo antag	M1 antagonist	Cav32 inh	M1 antag conf	mGluR4 antag
N=c1n(CCN2CCOCC2)c2ccccc2n1CC(O)COc1ccccc1 (centres undefined)	.	.	.	.	/	/
CCNC(=S)NNC(=O)c1cc(-c2cc(C)ccc2C)nc2ccccc12	/	.	/	.	/	/
CCN(CC)CCCn1c(C)cc2c(c1=O)C(c1cc(OC)c(OC)cc1OC)C(C#N)=C(N)O2 (centres undefined)	.	.	-10.6	.	279	.
CC1CCN(C(=O)CCc2ccc(S(=O)(=O)NC(C)(C)C)cc2)CC1	/	.	/	.	/	/
Cc1cc2c(c(=O)n1CCN(C)C)C(c1ccncc1)C(C#N)=C(N)O2 (centres undefined)	.	.	-2.86	.	.	.
c1ccc(CSc2nnc(-c3cccs3)n2Cc2ccco2)cc1	.	.	.	.	/	/
CN1C(=O)c2c(sc3c2CC(C)(C)SC3)N2CCN=C12	.	.	.	.	/	/
Cc1oc(-c2cccc(Cl)c2)nc1CN1CCCC(C(=O)NC(C)c2ccc3c(c2)OCCO3)C1 (centres undefined)	.	/	-0.94	/	.	.
Cc1cccc(OCC(=O)Nc2ccc3c(c2)OCCO3)c1	.	.	-5	.	.	.
CCOC(=O)[C@@H]1[C@H]2COc3cc(OC)ccc3[C@@H]2N2C(=O)N(c3ccc(Cl)cc3)C(=O)[C@]12C	/	/	/	.	/	/
CCCn1nc2cc(C(=O)NCCc3cccs3)ccc2c1OCC	/	/	/	.	/	/
CCC(c1nnnn1Cc1ccco1)N(Cc1ccccc1OC)Cc1cc2cc(C)ccc2[nH]c1=O (centres undefined)	.	.	-2.2	.	.	.
CCOc1ccc(CN2CCNC(=O)C2CC(=O)OC)cc1 (centres undefined)	.	/	-2.9	.	.	.
Cc1ccc(NC(=S)NCc2cccs2)c(C)c1	/	.	/	.	/	/
CC(C)Oc1ccc(N2CC(C(=O)Nc3ccc(N4CCOCC4)cc3)CC2=O)cc1 (centres undefined)	/	.	/	.	/	/
CCOCCCn1c(=N)c(C(=O)NCc2ccc3c(c2)OCO3)cc2c(=O)n3cccc(C)c3nc21	.	.	-10	.	91	.
COc1ccccc1CNC(=O)C1CCN(Cc2nc(-c3ccc(Cl)cc3)oc2C)CC1	.	/	.	/	/	/
CC(C)Cc1cc(C(=O)Nc2cc(C(F)(F)F)ccc2Cl)no1	/	.	/	.	/	/
c1coc(-c2nnc3sc(-c4cccs4)nn23)c1	.	.	.	.	/	/
CCCCOc1ccc(NC2=NC3(CCCC3)N=C(N)N2)cc1	.	.	-3	.	477	.
O=C(c1ccc(S(=O)(=O)N2CCCCCC2)cc1)N1CCN(c2ccccn2)CC1	.	.	-2.1	.	507	.
CCSc1sccc1C1C(C#N)=C(N)N(c2cccnc2)C2=C1C(=O)CC(C)(C)C2 (centres undefined)	.	.	-5.1	.	.	.
c1ccc(Oc2cccc(NC3=NCCC3)c2)cc1	.	.	-3.5	.	393	.
Cc1sc2nc(CN3CCCC3)nc(N3CCN(S(=O)(=O)c4cccs4)CC3)c2c1C	.	.	-3.9	.	410	.
Cc1sc2nc(CN3CCOCC3)nc(NCCc3ccccc3)c2c1C	/	.	/	.	/	/
SMILES	M1 ag	Pyk2 oligo antag	M1 antagonist	Cav32 inh	M1 antag conf	mGluR4 antag
c1cc2c3c(cccc3c1)C(N1CCCCC1)=N2	.	.	-6.8	/	224	.
COC(=O)c1ccc2c(c1)N(Cc1cc(C)ccc1C)C(=O)c1ccccc1S2=O (centres undefined)	.	/	.	.	/	/
CCOC(=O)N1CCN(C(=O)c2ccc3c(c2)ncn3C2CCCC2)CC1	.	.	-2.28	.	.	.
COCC(COCCCNC(=O)Nc1ccc(Br)cc1)OC (centres undefined)	.	.	-1.6	.	.	.
CCOc1cc(NC(=S)NCC2CCCO2)c(OCC)cc1NC(=O)c1cccc(C)c1 (centres undefined)	/	.	/	.	/	/
CN1CCN(c2ccc(NC(=O)c3cccc(OCc4ccccc4)c3)cc2)CC1	.	.	-5.29	/	304	.
CCc1cccc(C)c1NC(=O)CSc1nnc(-c2cc3cc(Br)ccc3o2)n1CC	.	.	-2.8	.	.	.
CCO[C@H]1OC(C(=O)NCc2ccccc2)=C[C@@H](c2ccccc2)[C@@H]1CCCO	/	/	/	.	/	/
COc1cccc(C2(O)CCN(C(=O)Cc3cccnc3)CC2)c1	/	.	/	.	/	/
CCOC(=O)c1c(C)oc2c(CC(=O)c3ccccc3)c(Cl)c(O)c(O)c12	/	.	/	/	/	/

Bioassay records (PubChem)
